Test results taken from PubChem BioAssay AID1159580 (chemical genetic matrix, 2015).
About 2,000 (36%) of roughly 5,500 compounds were called active. Inconclusive results (about 18%) are left out. Cut-off read from the data, not from the text of the source: active = normalized growth mostly below about 0.91 (no sharp cut-off); inconclusive = no clear call, values can overlap the other calls; inactive = mostly above about 0.92. This is one part of the list.

Assay: chemical genetic growth profiling, strain panel (AID 1159580);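 note: tested at 20 µM; growth read once vehicle control cultures reached saturation at 30 °C; 1 = growth at the plate median or of vehicle wells; lower values mean less growth of the strain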
Details: growth OD

Measured: normalized growth

CCC(=O)c1c(C)c(C)c(C)c(C)c1C
inactive: S. cerevisiae deletion strains, locus YAL013W, strain DEP1, stronger effect = lower value 0.985 | S. cerevisiae deletion strains, locus YBR229C, strain ROT2, stronger effect = lower value 0.992 | S. cerevisiae deletion strains, locus YCL061C, strain MRC1, stronger effect = lower value 0.988 | S. cerevisiae deletion strains, locus YDL101C, strain DUN1, stronger effect = lower value 0.99 | S. cerevisiae deletion strains, locus YDL134C, strain PPH21, stronger effect = lower value 0.984 | S. cerevisiae deletion strains, locus YDR150W, strain NUM1, stronger effect = lower value 1.01 | S. cerevisiae deletion strains, locus YEL061C, strain CIN8, stronger effect = lower value 0.975 | S. cerevisiae deletion strains, locus YGR078C, strain PAC10, stronger effect = lower value 1 | S. cerevisiae deletion strains, locus YHR030C, strain SLT2, stronger effect = lower value 0.95 | S. cerevisiae deletion strains, locus YHR087W, strain rtc3, stronger effect = lower value 0.959 | S. cerevisiae deletion strains, locus YJL187C, strain SWE1, stronger effect = lower value 0.995 | S. cerevisiae deletion strains, locus YJR043C, strain POL32, stronger effect = lower value 0.983 | S. cerevisiae deletion strains, locus YJR075W, strain HOC1, stronger effect = lower value 0.948 | S. cerevisiae deletion strains, locus YKL190W, strain CNB1, stronger effect = lower value 0.983 | S. cerevisiae deletion strains, locus YLR039C, strain RIC1, stronger effect = lower value 1.1 | S. cerevisiae deletion strains, locus YLR058C, strain SHM2 (second series), stronger effect = lower value 0.967 | S. cerevisiae deletion strains, locus YLR085C, strain ARP6, stronger effect = lower value 1.01 | S. cerevisiae deletion strains, locus YLR262C, strain YPT6, stronger effect = lower value 1.06 | S. cerevisiae deletion strains, locus YML094W, strain GIM5, stronger effect = lower value 0.977 | S. cerevisiae deletion strains, locus YMR219W, strain ESC1, stronger effect = lower value 0.986 | S. cerevisiae deletion strains, locus YMR263W, strain SAP30, stronger effect = lower value 0.977 | S. cerevisiae deletion strains, locus YNL153C, strain GIM3, stronger effect = lower value 0.982 | S. cerevisiae deletion strains, locus YNL298W, strain CLA4 (second series), stronger effect = lower value 0.966 | S. cerevisiae deletion strains, locus YNL322C, strain KRE1, stronger effect = lower value 0.997 | S. cerevisiae deletion strains, locus YNR030W, strain Alg12, stronger effect = lower value 0.954 | S. cerevisiae deletion strains, locus YOL006C, strain TOP1, stronger effect = lower value 1.01 | S. cerevisiae deletion strains, locus YPL055C, strain LGE1, stronger effect = lower value 0.971 | S. cerevisiae deletion strains, locus YPL241C, strain CIN2, stronger effect = lower value 0.986 | S. cerevisiae deletion strains, locus YPR135W, strain CTF4, stronger effect = lower value 0.976 | S. cerevisiae strains, strain wild type, stronger effect = lower value 0.988
